Laboratory results: PubChem BioAssay (NCATS)
Inconclusive results are not listed. Active and inactive are the calls of the source. Unless noted, the call rests on the fitted dose curve.

Experiments:
[1] = target: Atrial natriuretic peptide receptor 1 (Homo sapiens) (UniProt P16066); test: Natriuretic polypeptide receptor (hNpr1) antagonism - Pilot screen (AID 1347049);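 further: HEK293 cells with hNpr1 and GloSensor cGMP luciferase stimulated by 0.1 nM hNppA; agonist-evoked cGMP luminescence read 20 min after hNppA addition; series mostly up to about 58 µM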
Sequence of Atrial natriuretic peptide receptor 1 (Homo sapiens) (P16066 whole entry, looked up): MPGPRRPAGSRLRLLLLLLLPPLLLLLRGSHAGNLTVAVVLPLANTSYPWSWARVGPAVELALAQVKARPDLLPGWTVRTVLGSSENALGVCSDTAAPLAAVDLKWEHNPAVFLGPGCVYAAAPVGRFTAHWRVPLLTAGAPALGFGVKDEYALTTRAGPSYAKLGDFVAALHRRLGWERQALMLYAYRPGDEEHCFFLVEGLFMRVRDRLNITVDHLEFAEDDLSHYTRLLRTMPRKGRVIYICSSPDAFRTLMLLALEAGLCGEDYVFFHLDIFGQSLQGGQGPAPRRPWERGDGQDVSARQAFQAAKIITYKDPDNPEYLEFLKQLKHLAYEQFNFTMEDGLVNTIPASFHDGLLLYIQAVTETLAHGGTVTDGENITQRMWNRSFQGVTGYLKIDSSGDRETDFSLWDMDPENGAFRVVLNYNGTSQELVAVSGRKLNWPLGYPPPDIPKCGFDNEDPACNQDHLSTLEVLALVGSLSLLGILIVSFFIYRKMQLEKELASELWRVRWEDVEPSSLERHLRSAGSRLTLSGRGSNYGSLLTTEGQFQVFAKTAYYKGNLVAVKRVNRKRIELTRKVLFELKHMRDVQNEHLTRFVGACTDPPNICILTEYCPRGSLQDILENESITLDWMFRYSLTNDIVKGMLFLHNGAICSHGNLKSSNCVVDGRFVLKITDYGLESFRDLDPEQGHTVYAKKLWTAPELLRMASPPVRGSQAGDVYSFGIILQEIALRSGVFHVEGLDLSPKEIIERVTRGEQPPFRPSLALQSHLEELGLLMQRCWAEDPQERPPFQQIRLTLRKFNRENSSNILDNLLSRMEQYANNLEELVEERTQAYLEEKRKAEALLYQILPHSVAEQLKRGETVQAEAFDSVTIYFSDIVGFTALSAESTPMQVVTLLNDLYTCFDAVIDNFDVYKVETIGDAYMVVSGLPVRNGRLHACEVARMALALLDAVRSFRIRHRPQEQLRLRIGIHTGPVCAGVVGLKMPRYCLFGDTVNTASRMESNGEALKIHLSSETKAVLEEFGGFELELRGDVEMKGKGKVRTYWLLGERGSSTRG
Method in brief: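 Cells expressing receptor plus cGMP biosensor are seeded and incubated overnight at 37C, then loaded with GloSensor reagent (2% final) at room temperature for 2 h. Library compounds go on for 30 min. A pre-read precedes agonist (hNppA, 0.1 nM final) and a 20-min readout.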

[2] = target: Atrial natriuretic peptide receptor 2 (Homo sapiens) (UniProt P20594); test: Natriuretic polypeptide receptor (hNpr2) antagonism - Pilot subtype selectivity assay (AID 1347050)
Sequence of Atrial natriuretic peptide receptor 2 (Homo sapiens) (P20594 whole entry, looked up): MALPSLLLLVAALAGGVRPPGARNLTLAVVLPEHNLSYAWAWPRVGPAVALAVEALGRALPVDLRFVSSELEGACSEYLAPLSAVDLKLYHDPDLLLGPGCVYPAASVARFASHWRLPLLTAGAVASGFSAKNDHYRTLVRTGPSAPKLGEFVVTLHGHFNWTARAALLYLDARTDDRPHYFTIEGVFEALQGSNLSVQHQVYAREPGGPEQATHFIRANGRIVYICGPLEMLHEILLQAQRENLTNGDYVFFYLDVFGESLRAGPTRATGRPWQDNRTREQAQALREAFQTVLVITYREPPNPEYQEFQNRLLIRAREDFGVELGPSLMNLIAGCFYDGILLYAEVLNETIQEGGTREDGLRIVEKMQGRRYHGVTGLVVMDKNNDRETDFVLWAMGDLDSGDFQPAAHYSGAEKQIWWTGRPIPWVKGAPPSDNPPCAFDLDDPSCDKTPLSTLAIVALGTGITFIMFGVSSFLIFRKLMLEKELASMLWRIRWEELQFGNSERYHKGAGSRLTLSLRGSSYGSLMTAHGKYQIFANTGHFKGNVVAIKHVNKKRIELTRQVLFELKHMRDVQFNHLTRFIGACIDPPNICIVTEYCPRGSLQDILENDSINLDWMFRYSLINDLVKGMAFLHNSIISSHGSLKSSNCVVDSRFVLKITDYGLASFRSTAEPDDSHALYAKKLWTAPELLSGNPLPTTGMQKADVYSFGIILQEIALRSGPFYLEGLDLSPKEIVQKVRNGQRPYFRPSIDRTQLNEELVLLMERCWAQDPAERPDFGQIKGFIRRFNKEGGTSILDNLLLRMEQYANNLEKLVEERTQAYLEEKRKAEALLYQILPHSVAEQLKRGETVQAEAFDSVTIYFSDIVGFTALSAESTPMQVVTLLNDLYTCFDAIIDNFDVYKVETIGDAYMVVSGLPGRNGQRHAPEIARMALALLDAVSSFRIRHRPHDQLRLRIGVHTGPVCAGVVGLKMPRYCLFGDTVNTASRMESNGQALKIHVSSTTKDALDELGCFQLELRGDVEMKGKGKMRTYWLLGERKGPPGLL
Method in brief: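 Read-out: GloSensor luminescence (CCD imager), baseline vs post-stimulation. HEK293 cells expressing hNpr2; compounds pre-incubated 30-50 min at ambient temperature; hNppC 1 nM final, 20 min.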

[3] = NS1 protein of Zika virus - qHTS assay to identify small molecule inhibitors in human HEK 293 cells (AID 1347053; active means well fitted curve in the direction sought with a large enough effect; an effect the other way counts as inactive or inconclusive; further: series mostly up to about 46 µM; nearly all actives have a fitted effect of over 55% in size)
Method in brief: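 Readout was TR-FRET using paired anti-NS1 antibodies after 24 h infection of HEK 293 cells with ZIKV MR766 (MOI = 0.5). Compound preceded virus by 1 h; reduced signal reflects lower NS1 expression.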

[4] = target: T1, Tyrosine-protein phosphatase non-receptor type substrate 1 (Homo sapiens) + Leukocyte surface antigen CD47 (Homo sapiens) (UniProt P78324+Q08722); test: CD47-SIRPalpha protein protein interaction - LANCE assay qHTS validation (AID 1347057; active means well fitted curve in the direction sought with a large enough effect in the signal ratio, with a control signal flat, not every such curve was filed as active; the % refers to the signal ratio; further: potency means the concentration at half of the fitted maximal effect)
T1 sequence (P78324 whole entry, looked up, the tested form may be a part): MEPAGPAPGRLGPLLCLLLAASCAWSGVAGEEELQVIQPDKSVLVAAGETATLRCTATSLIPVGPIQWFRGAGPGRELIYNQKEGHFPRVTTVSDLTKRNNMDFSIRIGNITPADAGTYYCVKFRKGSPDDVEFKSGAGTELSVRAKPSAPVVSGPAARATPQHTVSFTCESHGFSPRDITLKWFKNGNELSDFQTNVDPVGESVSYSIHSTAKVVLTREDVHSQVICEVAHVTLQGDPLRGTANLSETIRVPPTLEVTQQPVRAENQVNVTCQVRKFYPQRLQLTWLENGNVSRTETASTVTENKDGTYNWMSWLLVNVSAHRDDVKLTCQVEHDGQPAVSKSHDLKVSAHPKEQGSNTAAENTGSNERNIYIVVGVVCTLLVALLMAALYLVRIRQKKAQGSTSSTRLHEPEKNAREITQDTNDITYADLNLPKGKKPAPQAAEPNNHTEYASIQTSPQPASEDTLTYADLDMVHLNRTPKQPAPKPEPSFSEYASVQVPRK
T1 sequence (Q08722 whole entry, looked up, the tested form may be a part): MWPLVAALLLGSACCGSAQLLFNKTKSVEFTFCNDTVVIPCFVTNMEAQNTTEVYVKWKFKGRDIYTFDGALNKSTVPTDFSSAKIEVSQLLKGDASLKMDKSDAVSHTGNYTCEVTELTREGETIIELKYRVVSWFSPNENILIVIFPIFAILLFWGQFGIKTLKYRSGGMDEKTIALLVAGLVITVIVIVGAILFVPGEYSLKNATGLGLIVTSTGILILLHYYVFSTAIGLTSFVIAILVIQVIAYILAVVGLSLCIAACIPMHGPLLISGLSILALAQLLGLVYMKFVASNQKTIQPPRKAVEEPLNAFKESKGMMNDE
Method in brief: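 Inhibition of soluble CD47/SIRPalpha ectodomain association by titrated compounds, measured as 665/615 nm time-resolved FRET ratio after sequential 30 min room-temperature incubations.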

[5] = target: Parathyroid hormone/parathyroid hormone-related peptide receptor (Homo sapiens) (UniProt Q03431); test: qHTS for PTHR1 Agonists: Optimization Screen against the NCGC LOPAC library (AID 1347079; active means well fitted curve in the direction sought with a large enough effect; an effect the other way counts as inactive or inconclusive;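 further: GloSensor cAMP luminescence in HEK-293 GP2 cells expressing human PTHR1 with IBMX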)
Sequence of Parathyroid hormone/parathyroid hormone-related peptide receptor (Homo sapiens) (Q03431 whole entry, looked up): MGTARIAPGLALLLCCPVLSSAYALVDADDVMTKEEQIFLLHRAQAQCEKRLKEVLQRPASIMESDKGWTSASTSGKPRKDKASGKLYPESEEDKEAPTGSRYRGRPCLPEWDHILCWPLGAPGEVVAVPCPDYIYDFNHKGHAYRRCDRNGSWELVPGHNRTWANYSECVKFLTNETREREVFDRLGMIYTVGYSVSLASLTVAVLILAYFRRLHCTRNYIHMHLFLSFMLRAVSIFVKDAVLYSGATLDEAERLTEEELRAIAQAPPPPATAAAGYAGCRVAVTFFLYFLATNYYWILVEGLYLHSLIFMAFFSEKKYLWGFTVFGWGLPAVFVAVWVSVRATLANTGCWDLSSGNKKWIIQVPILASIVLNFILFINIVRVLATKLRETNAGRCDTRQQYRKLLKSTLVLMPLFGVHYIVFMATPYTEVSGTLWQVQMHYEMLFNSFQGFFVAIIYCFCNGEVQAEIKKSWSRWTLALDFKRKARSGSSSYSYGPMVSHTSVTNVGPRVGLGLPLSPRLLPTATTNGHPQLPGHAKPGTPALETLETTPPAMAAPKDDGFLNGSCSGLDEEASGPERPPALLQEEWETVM
Method in brief: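 Signal increase flags agonism. GP2 cells, derived from HEK-293, express human PTHR1 and a GloSensor cAMP construct.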

[6] = qHTS for Inhibitors of the Functional Ribonucleoprotein Complex (vRNP) of Lassa (LASV) Arenavirus: LASV Primary Screen - GLuc reporter signal (AID 1347082; calls by dose curve; tested in HEK293 reporter line; further: series mostly up to about 57 µM; nearly all actives have a fitted effect of over 60% in size)
[7] = qHTS for Inhibitors of the Functional Ribonucleoprotein Complex (vRNP) of Lassa (LASV) Arenavirus: Viability assay - alamar blue signal for LASV Primary Screen (AID 1347083; calls by dose curve; tested in HEK293 reporter line; further: series mostly up to about 57 µM; nearly all actives have a fitted effect of over 80% in size)
[8] = qHTS for Inhibitors of the Functional Ribonucleoprotein Complex (vRNP) of Lymphocytic Choriomeningitis Arenaviruses (LCMV): Viability assay - alamar blue signal for LCMV Primary Screen (AID 1347085; calls by dose curve; tested in HEK293 reporter line; further: series mostly up to about 57 µM; nearly all actives have a fitted effect of over 80% in size)
[9] = target: Nucleoprotein (Lymphocytic choriomeningitis virus (strain Armstrong)) (UniProt P09992); test: qHTS for Inhibitors of the Functional Ribonucleoprotein Complex (vRNP) of Lymphocytic Choriomeningitis Arenaviruses (LCMV): LCMV Primary Screen - GLuc reporter signal (AID 1347086); further: series mostly up to about 57 µM; nearly all actives have a fitted effect of over 70% in size
Sequence of Nucleoprotein (Lymphocytic choriomeningitis virus (strain Armstrong)) (P09992 whole entry, looked up): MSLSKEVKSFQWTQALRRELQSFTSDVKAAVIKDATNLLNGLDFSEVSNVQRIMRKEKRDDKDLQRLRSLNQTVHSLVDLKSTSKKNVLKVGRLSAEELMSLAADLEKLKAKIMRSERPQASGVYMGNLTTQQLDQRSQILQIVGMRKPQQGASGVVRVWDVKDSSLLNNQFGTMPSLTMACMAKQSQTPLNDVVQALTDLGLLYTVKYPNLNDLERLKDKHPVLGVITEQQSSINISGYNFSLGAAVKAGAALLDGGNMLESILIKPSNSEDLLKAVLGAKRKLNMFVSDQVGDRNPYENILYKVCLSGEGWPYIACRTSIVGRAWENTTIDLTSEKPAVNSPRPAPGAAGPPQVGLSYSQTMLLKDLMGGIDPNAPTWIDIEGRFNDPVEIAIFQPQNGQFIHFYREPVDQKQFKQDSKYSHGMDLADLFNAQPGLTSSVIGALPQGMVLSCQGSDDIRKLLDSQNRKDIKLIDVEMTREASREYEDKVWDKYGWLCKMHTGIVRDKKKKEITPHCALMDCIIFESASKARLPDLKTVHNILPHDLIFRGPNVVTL

[10] = target: T1, Tyrosine-protein phosphatase non-receptor type substrate 1 (Homo sapiens) + Leukocyte surface antigen CD47 (Homo sapiens); test: CD47-SIRPalpha protein protein interaction - HTRF assay qHTS validation (AID 1347058; active means well fitted curve in the direction sought with a large enough effect in the signal ratio, not every such curve was filed as active; the % refers to the signal ratio; further: series mostly up to about 38 µM)
Method in brief: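 Soluble extracellular domains (6His-CD47, Avi-tag-biotinylated SIRPalpha) in PBS pH 7.4 with 0.05% IGEPAL CA-630. Compounds were preincubated 30 min at RT with CD47 and anti-His-Eu, then SIRPalpha and SAV-XL665 were added. TR-FRET 665/615 ratio.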

[11] = target: T1, Tyrosine-protein phosphatase non-receptor type substrate 1 (Homo sapiens) + Leukocyte surface antigen CD47 (Homo sapiens); test: CD47-SIRPalpha protein protein interaction - Alpha assay qHTS validation (AID 1347059; active means well fitted curve in the direction sought with a large enough effect; an effect the other way counts as inactive or inconclusive;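 further: bead proximity luminescence from CD47 binding SIRPalpha after compound preincubation with SIRPalpha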; further: potency means the concentration at half of the fitted maximal effect)
Method in brief: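 In PBS (pH 7.4) with 0.05% IGEPAL CA-630, compound is preincubated with biotin-Avi-SIRPalpha ectodomain before His-CD47 ectodomain and affinity beads are added. Light-protected room-temperature incubations; AlphaScreen readout.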

[12] = Natriuretic polypeptide receptor (hNpr1) antagonism - Pilot counterscreen GloSensor control cell line (AID 1347045); further: potency means the concentration at half of the fitted maximal effect
Method in brief: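 HEK293 cGMP-sensor cells; 2% GloSensor reagent 2 h RT; LOPAC compounds in 1:5 titrations 30-50 min; 50 uM SNP 20 min; luminescence pre-read and post-read.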

Measured: Potency

COC(=O)N1CCN(C(=O)Cc2ccc(Cl)c(Cl)c2)C(CN2CCCC2)C1 (stereo not drawn)
not listed: [10] | [11] | [12]
inactive: all other assays above

Nc1ccc(CCN2CCN(c3cccc(C(F)(F)F)c3)CC2)cc1
not listed: [11] | [12]
inactive: all other assays above

OC1CCCCC1N1CCC(c2ccccc2)CC1 (stereo not drawn)
not listed: [11] | [12]
inactive: all other assays above

NCCc1ccc(S(=O)(=O)F)cc1
not listed: [10] | [12]
inactive: all other assays above

CCN1C[C@@]2(COC)C3[C@@H](OC)C4[C@@H]1C3([C@@H]1C[C@]3(O)[C@H](OC(=O)c5ccccc5)[C@@H]1[C@]4(OC(C)=O)[C@@H](O)[C@@H]3OC)[C@H](OC)C[C@H]2O
not listed: [10] | [12]
inactive: all other assays above

C[N+]1(C)CCOC(O)(c2ccc(-c3ccc(C4(O)C[N+](C)(C)CCO4)cc3)cc2)C1 (stereo not drawn)
not listed: [10] | [12]
inactive: all other assays above

CC(N)Cc1c[nH]c2ccc(OCc3cccs3)cc12 (stereo not drawn)
not listed: [12]
inactive: all other assays above

CP(=O)(O)C1=CCNCC1
not listed: [10] | [11] | [12]
inactive: all other assays above

COc1ccc2[nH]c3c(c2c1)CCNC3
not listed: [10] | [11] | [12]
inactive: all other assays above

CO[C@H]1CC=C2CCN3CCC4=C(CC(=O)OC4)[C@]23C1
not listed: [12]
inactive: all other assays above

NC(C(=O)O)c1cc(=O)[nH]o1 (stereo not drawn)
not listed: [10] | [11] | [12]
inactive: all other assays above

CC(C)(O)[C@@H]1C2OC(=O)[C@@H]1[C@]1(O)C[C@H]3O[C@]34C(=O)O[C@H]2[C@]14C (tested in a mixture with another compound)
not listed: [12]
inactive: all other assays above

CCCN(CCC)C1CCc2cccc(O)c2C1 (stereo not drawn)
not listed: [10] | [11] | [12]
inactive: all other assays above

Oc1ccc2c3c1O[C@H]1c4[nH]c5ccccc5c4C[C@@]4(O)C(C2)N(CC2CC2)CCC314 (stereo partly drawn)
not listed: [12]
inactive: all other assays above

CCOC(=O)c1ncn2c1[C@@H]1CCCN1C(=O)c1cc(OC)ccc1-2
not listed: [11] | [12]
inactive: all other assays above

CCCN1CCC[C@@H](c2cccc(O)c2)C1
not listed: [12]
inactive: all other assays above

C[N+]1(C)CCc2cc3c(cc2[C@H]1[C@@H]1OC(=O)c2c1ccc1c2OCO1)OCO3
not listed: [10] | [12]
inactive: all other assays above

NC(=O)COc1c(F)cc(SCCNS(=O)(=O)c2ccccc2)cc1F
not listed: [11] | [12]
inactive: all other assays above

C[C@H](Cc1ccc2c(c1)OC(C(=O)O)(C(=O)O)O2)NC[C@H](O)c1cccc(Cl)c1
not listed: [10] | [12]
inactive: all other assays above

CC(=O)OCC1=C(C(=O)O)N2C(=O)[C@@H](NC(=O)CCC[C@@H](N)C(=O)O)[C@H]2SC1
active: [4] 4.65 µM | [11] 0.414 µM
not listed: [10] | [12]
inactive: all other assays above

Ic1ccccc1CNC1C2CCN(CC2)C1C(c1ccccc1)c1ccccc1 (stereo not drawn)
active: [12] 13.1 µM
inactive: [4] | [10] | [11] | [5]

COc1ccc2c(c1)C13CCCCC1C(C2)N(C)CC3 (stereo not drawn)
not listed: [10] | [11] | [12]
inactive: all other assays above

O=c1c2ccccc2[se]n1-c1ccccc1
inactive: [5] | [6] | [7] | [8] | [9]

O=c1ccc2[nH]cc(C3=CCNCC3)c2[nH]1
inactive: [3] | [4] | [11]

C=CCN1C[C@@H](C)N([C@H](c2ccc(C(=O)N(CC)CC)cc2)c2cccc(OC)c2)C[C@@H]1C
inactive: [1] | [2] | [4] | [5]

Oc1ccc2c3c1O[C@H]1c4oc5ccccc5c4C[C@@]4(O)C(C2)N(CC2CC2)CCC314 (stereo partly drawn)
inactive: [1] | [2] | [4] | [10] | [5] | [7] | [8]
